Reference: the supplement of paper PMC10849652
About 8,800 targets were measured; listed, in parts, are those with a hit and a random draw of the rest. About 0.5% of all pairs of compound and target were hits.

Legend:
Assay in all cases: log2 fold change, soluble protein after heating vs DMSO (PISA); higher = thermal stabilisation; K562 lysate, 10 uM; active = over 0.2 and 3.5 SD of the protein, either way, in both replicates (recomputed)
[1] = compound: NCC(=O)Nc1ccc(-n2nc(C(F)(F)F)cc2-c2ccc3c(ccc4ccccc43)c2)cc1
Summary of the method: (§1)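 Log-two fold change in thermal stability relative to solvent controls is reported from duplicates. For each sample, crude K562 extract from dounce-homogenised pellets in PBS pH 7.4 with 1 mM MgCl2, at 1 mg/mL protein, was treated with 10 μM compound for 30 min. Aliquots heated for 3 min across 48°C-58°C were pooled, brought to 0.5% NP-40 at 4°C and cleared at 21,000xg for 90 min. The supernatant was quantified by TMTpro 16plex LC-MS/MS with channel sums equalised.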

[2] = compound: O=C(CCCCCCC(=O)Nc1ccccc1)NO [vorinostat]
Summary of the method: as §1

[3] = compound: O=C(O)c1ccc2c(c1)nc(Nc1cccc(Cl)c1)c1ccncc12 [silmitasertib]
Summary of the method: as §1

[4] = compound: O=C1NC(=O)C(c2cnc3ccccn23)=C1c1cn2c3c(cc(F)cc13)CN(C(=O)N1CCCCC1)CC2
Summary of the method: as §1

[5] = compound: c1cn2cc(-c3ccc4cn[nH]c4c3)nc(Nc3ccc(N4CCOCC4)cc3)c2n1 [entospletinib]
Summary of the method: as §1

Measured: log2 fold change

CMTM3 (UniProt Q96MX0)
active: [2] -0.516
inactive: [1] 0.05 | [3] -0.004 | [4] -0.03 | [5] -0.004

CSTF2 (UniProt P33240)
inactive: [1] 0.001 | [2] 0.046 | [3] 0.007 | [4] 0.013 | [5] -0.045

CLUH (UniProt O75153)
UniProt O75153, sequence (O75153 whole entry, looked up): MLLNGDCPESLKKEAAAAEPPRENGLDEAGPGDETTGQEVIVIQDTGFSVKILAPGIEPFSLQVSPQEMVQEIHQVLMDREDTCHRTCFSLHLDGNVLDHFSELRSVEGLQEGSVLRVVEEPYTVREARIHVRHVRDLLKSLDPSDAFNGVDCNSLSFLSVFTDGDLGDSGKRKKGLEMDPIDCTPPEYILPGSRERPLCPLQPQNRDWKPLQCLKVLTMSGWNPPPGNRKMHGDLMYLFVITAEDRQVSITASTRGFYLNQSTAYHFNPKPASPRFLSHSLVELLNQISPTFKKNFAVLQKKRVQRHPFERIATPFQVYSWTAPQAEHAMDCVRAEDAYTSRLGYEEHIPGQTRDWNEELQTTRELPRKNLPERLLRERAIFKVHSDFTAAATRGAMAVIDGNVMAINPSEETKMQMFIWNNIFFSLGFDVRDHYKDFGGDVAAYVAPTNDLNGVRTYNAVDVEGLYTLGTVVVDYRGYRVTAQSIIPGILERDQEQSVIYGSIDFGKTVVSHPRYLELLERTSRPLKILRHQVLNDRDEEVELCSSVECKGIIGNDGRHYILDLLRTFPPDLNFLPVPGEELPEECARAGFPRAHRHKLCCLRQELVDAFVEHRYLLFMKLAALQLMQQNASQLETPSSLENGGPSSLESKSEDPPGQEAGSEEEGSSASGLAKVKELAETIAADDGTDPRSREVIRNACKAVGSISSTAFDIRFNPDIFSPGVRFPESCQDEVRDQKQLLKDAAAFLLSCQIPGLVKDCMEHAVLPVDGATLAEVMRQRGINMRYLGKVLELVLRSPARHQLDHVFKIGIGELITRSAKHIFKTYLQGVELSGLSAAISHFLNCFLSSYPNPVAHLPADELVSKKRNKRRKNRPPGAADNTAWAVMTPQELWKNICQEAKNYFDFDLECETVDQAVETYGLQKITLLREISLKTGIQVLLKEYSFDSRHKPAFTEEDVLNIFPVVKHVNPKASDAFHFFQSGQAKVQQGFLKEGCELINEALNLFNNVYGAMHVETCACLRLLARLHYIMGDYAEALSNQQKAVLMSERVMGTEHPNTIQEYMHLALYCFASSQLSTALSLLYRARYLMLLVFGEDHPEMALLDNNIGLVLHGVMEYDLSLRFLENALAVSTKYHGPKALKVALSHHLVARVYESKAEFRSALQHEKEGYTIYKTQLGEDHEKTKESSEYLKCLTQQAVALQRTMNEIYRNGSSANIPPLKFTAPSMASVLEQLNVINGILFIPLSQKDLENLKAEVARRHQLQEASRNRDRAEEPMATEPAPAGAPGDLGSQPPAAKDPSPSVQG
active: [2] 0.404
inactive: [1] -0.011 | [3] 0.071 | [4] 0.033 | [5] 0.01

CHEK2 (UniProt O96017)
UniProt O96017, sequence (O96017 whole entry, looked up): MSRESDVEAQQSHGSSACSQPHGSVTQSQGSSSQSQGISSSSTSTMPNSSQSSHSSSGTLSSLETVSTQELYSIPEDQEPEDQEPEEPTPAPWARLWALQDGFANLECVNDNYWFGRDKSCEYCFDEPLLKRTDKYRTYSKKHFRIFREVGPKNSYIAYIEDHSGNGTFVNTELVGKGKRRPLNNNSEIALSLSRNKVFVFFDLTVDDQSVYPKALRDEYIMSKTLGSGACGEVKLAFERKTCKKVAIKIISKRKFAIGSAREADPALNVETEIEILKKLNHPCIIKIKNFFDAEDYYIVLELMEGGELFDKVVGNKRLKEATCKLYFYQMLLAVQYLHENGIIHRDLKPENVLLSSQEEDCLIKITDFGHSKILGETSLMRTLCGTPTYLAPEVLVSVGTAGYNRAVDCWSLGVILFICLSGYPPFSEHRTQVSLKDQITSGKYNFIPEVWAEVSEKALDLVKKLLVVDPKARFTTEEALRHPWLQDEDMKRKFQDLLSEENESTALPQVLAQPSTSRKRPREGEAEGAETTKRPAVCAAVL
inactive: [1] -0.021 | [2] -0.128 | [3] 0.04 | [4] -0.006 | [5] -0.033

DIAPH1 (UniProt H9KV28)
inactive: [1] -0.002 | [2] 0.087 | [3] 0.084 | [4] -0.083 | [5] -0.113

CPT1A (UniProt P50416)
inactive: [1] -0.033 | [3] -0.001 | [4] -0.002 | [5] -0.06
active: [2] 0.406

CTNND1 isoform 3 (UniProt O60716)
active: [2] -0.371
inactive: [1] -0.017 | [3] 0.034 | [4] -0.014 | [5] -0.005

DEF6 (UniProt Q9H4E7)
inactive: [1] 0.085 | [3] 0.032 | [4] -0.045 | [5] 0.022
active: [2] -0.416

CLASP2 isoform 3 (UniProt O75122)
UniProt O75122, sequence (O75122 whole entry, looked up): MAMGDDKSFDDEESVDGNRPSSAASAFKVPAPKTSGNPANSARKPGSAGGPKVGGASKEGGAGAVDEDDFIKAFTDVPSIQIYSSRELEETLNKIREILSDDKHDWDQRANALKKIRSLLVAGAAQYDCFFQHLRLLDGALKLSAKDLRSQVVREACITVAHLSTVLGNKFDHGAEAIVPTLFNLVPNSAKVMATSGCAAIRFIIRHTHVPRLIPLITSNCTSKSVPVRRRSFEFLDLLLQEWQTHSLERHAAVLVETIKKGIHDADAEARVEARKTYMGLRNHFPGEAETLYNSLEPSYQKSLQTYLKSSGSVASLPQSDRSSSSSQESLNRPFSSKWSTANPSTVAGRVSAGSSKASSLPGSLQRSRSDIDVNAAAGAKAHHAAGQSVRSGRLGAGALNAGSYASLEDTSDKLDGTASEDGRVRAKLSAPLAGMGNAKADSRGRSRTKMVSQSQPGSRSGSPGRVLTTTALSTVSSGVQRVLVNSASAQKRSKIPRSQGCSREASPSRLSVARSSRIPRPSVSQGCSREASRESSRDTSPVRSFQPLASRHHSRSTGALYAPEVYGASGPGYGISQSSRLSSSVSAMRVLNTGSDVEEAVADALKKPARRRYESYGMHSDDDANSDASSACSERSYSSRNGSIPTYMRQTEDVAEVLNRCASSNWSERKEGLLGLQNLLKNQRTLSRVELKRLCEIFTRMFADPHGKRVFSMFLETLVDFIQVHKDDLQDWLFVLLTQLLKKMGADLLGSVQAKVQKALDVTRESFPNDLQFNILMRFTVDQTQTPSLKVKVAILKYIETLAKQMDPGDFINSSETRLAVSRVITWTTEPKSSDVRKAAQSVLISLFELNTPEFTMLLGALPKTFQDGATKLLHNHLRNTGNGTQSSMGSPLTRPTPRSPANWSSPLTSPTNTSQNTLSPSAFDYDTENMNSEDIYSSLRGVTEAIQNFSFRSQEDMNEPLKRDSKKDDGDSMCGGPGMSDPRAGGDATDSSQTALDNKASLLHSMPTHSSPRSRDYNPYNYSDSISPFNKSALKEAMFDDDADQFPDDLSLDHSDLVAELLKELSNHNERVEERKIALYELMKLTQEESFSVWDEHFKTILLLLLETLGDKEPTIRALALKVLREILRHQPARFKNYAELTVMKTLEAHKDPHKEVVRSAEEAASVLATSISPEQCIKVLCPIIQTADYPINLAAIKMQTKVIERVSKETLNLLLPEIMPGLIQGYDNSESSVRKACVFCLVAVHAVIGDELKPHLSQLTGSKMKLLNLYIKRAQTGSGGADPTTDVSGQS
inactive: [1] 0.035 | [3] -0.033 | [4] -0.02 | [5] 0.005
active: [2] -0.329

CUX1 isoform 3 (UniProt P39880)
UniProt P39880, sequence (P39880 whole entry, looked up): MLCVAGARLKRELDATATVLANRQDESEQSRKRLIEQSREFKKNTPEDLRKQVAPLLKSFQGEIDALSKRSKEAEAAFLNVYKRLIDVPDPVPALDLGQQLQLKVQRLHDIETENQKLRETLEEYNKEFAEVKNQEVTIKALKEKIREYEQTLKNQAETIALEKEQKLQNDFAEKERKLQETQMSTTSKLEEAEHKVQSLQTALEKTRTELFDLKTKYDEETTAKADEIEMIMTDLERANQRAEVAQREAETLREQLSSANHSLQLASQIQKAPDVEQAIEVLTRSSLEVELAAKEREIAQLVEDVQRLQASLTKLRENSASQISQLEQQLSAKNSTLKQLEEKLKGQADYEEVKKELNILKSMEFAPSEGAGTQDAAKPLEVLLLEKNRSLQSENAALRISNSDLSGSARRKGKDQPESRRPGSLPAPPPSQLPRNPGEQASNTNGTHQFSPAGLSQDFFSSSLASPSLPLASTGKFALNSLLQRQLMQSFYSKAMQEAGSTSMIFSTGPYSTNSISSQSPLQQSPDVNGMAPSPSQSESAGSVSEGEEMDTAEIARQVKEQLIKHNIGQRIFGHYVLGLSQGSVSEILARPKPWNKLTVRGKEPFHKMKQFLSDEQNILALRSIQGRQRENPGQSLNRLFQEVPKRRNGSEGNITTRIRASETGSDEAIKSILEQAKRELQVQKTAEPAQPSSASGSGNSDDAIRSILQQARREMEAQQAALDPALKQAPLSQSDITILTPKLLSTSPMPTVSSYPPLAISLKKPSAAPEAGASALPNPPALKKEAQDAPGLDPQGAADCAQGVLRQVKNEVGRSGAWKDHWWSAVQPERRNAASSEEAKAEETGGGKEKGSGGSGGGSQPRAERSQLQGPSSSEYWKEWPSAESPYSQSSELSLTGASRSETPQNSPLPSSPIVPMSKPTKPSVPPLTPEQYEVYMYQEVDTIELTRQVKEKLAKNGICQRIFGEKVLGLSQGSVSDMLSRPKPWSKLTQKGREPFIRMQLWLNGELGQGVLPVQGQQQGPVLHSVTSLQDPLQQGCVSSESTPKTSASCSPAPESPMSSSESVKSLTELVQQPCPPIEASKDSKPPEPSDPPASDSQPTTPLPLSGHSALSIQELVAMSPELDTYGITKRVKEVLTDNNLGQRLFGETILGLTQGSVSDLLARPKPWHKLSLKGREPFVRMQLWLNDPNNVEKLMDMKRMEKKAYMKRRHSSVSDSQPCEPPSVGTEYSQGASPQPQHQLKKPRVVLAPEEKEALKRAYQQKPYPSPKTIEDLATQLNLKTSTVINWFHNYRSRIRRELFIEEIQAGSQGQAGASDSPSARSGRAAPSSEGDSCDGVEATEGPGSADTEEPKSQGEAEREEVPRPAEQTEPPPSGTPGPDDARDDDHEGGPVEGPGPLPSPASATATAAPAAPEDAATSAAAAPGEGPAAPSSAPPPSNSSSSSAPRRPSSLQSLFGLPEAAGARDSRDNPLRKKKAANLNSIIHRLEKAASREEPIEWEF
inactive: [1] 0.008 | [2] 0.005 | [3] 0.025 | [4] -0.022 | [5] -0.014

CUEDC2 (UniProt Q9H467)
UniProt Q9H467, sequence (Q9H467 whole entry, looked up): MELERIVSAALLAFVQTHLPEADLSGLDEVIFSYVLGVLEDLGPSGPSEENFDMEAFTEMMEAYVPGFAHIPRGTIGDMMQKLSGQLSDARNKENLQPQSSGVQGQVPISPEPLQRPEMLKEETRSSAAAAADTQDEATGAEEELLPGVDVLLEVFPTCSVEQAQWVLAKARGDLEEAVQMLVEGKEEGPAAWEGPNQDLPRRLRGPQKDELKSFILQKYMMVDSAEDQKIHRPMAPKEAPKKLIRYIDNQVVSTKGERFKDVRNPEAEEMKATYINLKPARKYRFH
inactive: [1] -0.01 | [2] 0.151 | [3] -0.012 | [4] 0.003 | [5] 0.066

CXXC1 isoform 2 (UniProt Q9P0U4)
inactive: [1] -0.008 | [2] -0.18 | [3] 0.08 | [4] 0.027 | [5] -0.033

CLUH, A0A494C0R8
inactive: [1] -0.115 | [2] 0.028 | [3] 0.069 | [4] 0.033 | [5] 0.033

COTL1 (UniProt Q14019)
UniProt Q14019, sequence (Q14019 whole entry, looked up): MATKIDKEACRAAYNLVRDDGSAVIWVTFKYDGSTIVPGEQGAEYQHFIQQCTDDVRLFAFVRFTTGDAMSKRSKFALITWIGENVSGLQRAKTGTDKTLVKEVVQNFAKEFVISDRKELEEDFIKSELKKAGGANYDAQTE
inactive: [1] -0.03 | [2] 0.147 | [3] 0 | [4] -0.021 | [5] 0.023
